ATXN viability: Viability Counterscreen for Primary qHTS for Inhibitors of ATXN expression; S2 cells (HEK-293 line with an ATXN2-luciferase reporter) viability, CellTiter-Fluor protease fluorescence, 24 h; Potency, µM (titrated, usually from 56.7 µM), hits mostly cytotoxic; actives 0.49% (n = 400,000); further: nearly all actives have a fitted effect of over 40% in size
D3 antag: qHTS of D3 Dopamine Receptor Antagonist: qHTS | max response, negative = inhibition, % | actives 2.5% (n = 360,000) | AID 652054, 2013 | D3R cells, DiscoveRx beta-arrestin luminescence, antagonist mode; active compounds read low | D(3) dopamine receptor (Homo sapiens), P35462; in the data active means max response below about -50%; inconclusive means no clear call, values can overlap the other calls
Target sequence (P35462 whole entry, looked up): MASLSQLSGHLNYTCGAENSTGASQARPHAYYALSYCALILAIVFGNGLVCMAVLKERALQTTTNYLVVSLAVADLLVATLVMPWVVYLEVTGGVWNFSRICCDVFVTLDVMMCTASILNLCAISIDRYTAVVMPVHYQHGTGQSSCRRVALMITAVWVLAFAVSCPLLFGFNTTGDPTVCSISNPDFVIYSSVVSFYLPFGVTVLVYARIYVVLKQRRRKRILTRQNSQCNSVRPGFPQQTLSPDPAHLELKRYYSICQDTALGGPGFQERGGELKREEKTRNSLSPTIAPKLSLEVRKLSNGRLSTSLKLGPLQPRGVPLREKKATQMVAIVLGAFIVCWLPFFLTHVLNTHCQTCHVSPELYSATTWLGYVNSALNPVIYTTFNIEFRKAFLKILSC
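Cells expressing the human receptor were seeded at 1500 cells/well, incubated overnight at 37 degrees C in 5% CO2, then exposed to library compounds with dopamine controls for 90 minutes at 37 degrees C before luminescent detection.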
DRD3 agonist: qHTS of D3 Dopamine Receptor Agonist: qHTS; D(3) dopamine receptor (Homo sapiens), P35462; D3R DiscoveRx beta-arrestin cells, luminescence, 90 min; max activation, %; actives 0.58% (n = 410,000); AID 652048, 2013; in the data active means max activation above about 30%
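Agonist mode: compounds and dopamine controls were applied to plated cells for 90 min at 37 degrees C after an overnight attachment at 1500 cells/well. Luminescent read-out followed 30 - 60 minutes at room temperature with DiscoveRx detection reagent.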
TGFb inhibitor: qHTS for Inhibitors of TGF-b; HepG2 CAGA-GFP TGF-b/SMAD3 reporter, GFP fluorescence, 18 h; TGF-beta stimulated, 500 pg/mL final; Potency, µM (top dose mostly 46.1 µM), hits mostly inhibitors; actives 1.2% (n = 410,000); further: nearly all actives have a fitted effect of over 65% in size
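Cell-based qHTS in HEPG2 carrying a CAGA-GFP Smad reporter; compounds added before 500 pg/mL final TGF-beta, 18 h incubation at 37 degrees C, GFP fluorescence quantified per cell by imaging cytometry.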
HepG2 viability: qHTS for Inhibitors of TGF-b: Cytotox Counterscreen | Potency, µM (highest dose often 46.1 µM), most hits filed as cytotoxic | HepG2 CAGA-GFP viability, ATP luminescence, 18 h | actives 0.76% (n = 410,000)
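HepG2 CAGA-GFP cells (1000/well, DMEM with 1% FBS) received compound, then TGF-beta at 500 pg/mL final, and were incubated 18 hours at 37 degrees C. Viability was read by CellTiter-Glo luminescence. Media-only wells were set as complete cell-killing and DMSO as no toxicity.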
ATXN2 expr inh: Primary qHTS for Inhibitors of ATXN expression; HEK-293 ATXN2-luciferase reporter, luminescence, 24 h; actives 0.72% (n = 360,000); Potency, µM (series often up to 57 µM), usual class: inhibitors; further: nearly all actives have a fitted effect of over 55% in size
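qHTS (up to 57 uM final) was run with 24 h compound exposure of reporter cells at 37 °C. Each well was multiplexed: SteadyGlo luminescence measured ATXN2-luciferase expression after a fluorogenic Gly-Phe-AFC viability readout (25 uM final).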
A number is an active result; n = inactive; u = inconclusive; x = no result given; [ ] = another dose, or the depositor's remark. This is a sample that favours compounds with a hit; in the whole collection about 4.8% have one here. Unless noted, the call rests on the fitted dose curve; in most records, active means well fitted curve in the direction sought with a large enough effect; inconclusive means small, poorly fitted or top-dose-only effect, or another doubt; inactive means no such curve, though single readings can be large; an effect the other way counts as inactive or inconclusive.

SMILES	ATXN viability	D3 antag	DRD3 agonist	TGFb inhibitor	HepG2 viability	ATXN2 expr inh
CCOC(=O)/C(=C\c1cccc(O)c1)c1nc2sc(C)c(C)c2c(=O)[nH]1	u	-57.6	n	u	n	15.8µM
COc1cc(C(CCN2CCCCC2)c2c(OC)cc(OC)c3c(-c4ccccc4)cc(=O)oc23)cc(OC)c1OC (configuration not stated)	25.1µM	n	n	u	n	u
Cc1cc2c(cc1S(=O)(=O)N(CCN(C)C)Cc1ccccc1)OCC(=O)N2	x	x	n	n	n	x
Cc1c(NC(=O)c2ccc(CN3CCc4ccccc4C3)cc2)c(=O)n(-c2ccccc2)n1C	n	-79	n	u	n	n
Cc1ccccc1NC(=O)Cn1c(=O)n(CCC(=O)N2CCc3ccccc3C2)c(=O)c2ccccc21	n	x	n	n	n	n
CCOc1ccccc1NC(=O)Cn1c(=O)n(Cc2ccco2)c(=O)c2ccc(C(=O)NC3CCCC3)cc21	n	x	n	n	n	n
Cc1ccc(C(=O)Nc2nnc(SCc3cc(=O)c4c(C)ccc(C)c4[nH]3)s2)cc1	n	x	n	u	n	n
COc1ccc(C2(O)CCN(CCCCOc3ccccc3)CC2)cc1	n	-90.0	n	n	n	n
CCOC(=O)c1c(N)sc2c1CCN(Cc1ccccc1)C2	n	x	n	n	n	n
N#Cc1nc(-c2cccc3ccccc23)oc1NCCN1CCCCC1	n	u	n	n	22.4µM	n
COc1ccc(-n2c(=S)[nH]c3cc(C(=O)NCc4ccco4)ccc3c2=O)c(OC)c1	n	-61.5	n	n	n	n
CCCCCSc1nc2sc3c(c2c(=O)n1-c1ccccc1)CCN(C(C)=O)C3	n	x	n	u	n	n
CC[C@H](C)[C@H]1CNC(=S)N1CC1CCN(CCC(C)(C)C)CC1	n	n	n	n	n	n
Oc1c(C=Nc2cccnc2)sc2ccccc12	n	-65.2	n	n	n	n
COc1ccc(OC)c(-c2cc(C3CCN(c4cc(Cl)nc(N)n4)CC3)[nH]n2)c1	n	n	n	u	n	u
COc1cc(C2CC(=O)Nc3ccc4ccccc4c32)ccc1OC(=O)C(C)C (configuration not stated)	n	x	n	u	n	n
COc1ccc(N2CCN(c3oc(/C=C/c4cc(OC)c(OC)c(OC)c4)nc3C#N)CC2)cc1	x	x	n	n	n	x
CN(C)Cc1nc2ccccc2c(=O)n1Cc1nc(-c2cccc([N+](=O)[O-])c2)cs1	n	n	n	n	n	u
CCc1nc(-c2cc(S(=O)(=O)N3CCN(c4ccccc4)CC3)ccc2OC)no1	n	x	n	n	n	n
CCCCN(CC)C(=O)c1nn(C)c2c1CSc1ccccc1-2	x	x	n	n	n	x
C/C=C(/C)C(=O)OC1CC(C)(C)C[C@H]2C3=CC[C@@H]4[C@@]5(C)CCC(O[C@@H]6O[C@@H](C(=O)O)[C@@H](O)C(O[C@@H]7OC[C@H](O)[C@@H](O)[C@@H]7O[C@@H]7OC(CO)C(O)[C@@H](O)[C@@H]7O)C6O[C@@H]6OC(CO)C(O)C(O)C6O)[C@@](C)(CO)[C@@H]5CC[C@]4(C)[C@]3(C)CC(O)[C@@]12CO (some centres not stated)	31.6µM	n	n	14.1µM	14.1µM	n
COc1ccc(N(C(=O)c2cccc(C)c2)S(=O)(=O)c2ccc3c(c2)n(C)c(=O)n3C)cc1	u	x	n	n	n	n
CCOC(=O)N1CC=C2C(C#N)=C(N)C(C#N)(C#N)[C@H](c3ccc(OCC)c(OCC)c3)[C@H]2C1	n	n	n	n	n	n
Cc1ccccc1C(=O)Nc1ccc2nc(Nc3cccc(C(F)(F)F)c3)cc(C)c2c1	n	x	n	14µM	n	u
COc1ccc(-c2c(C)nc3c(-c4ccsc4)cnn3c2N)cc1	u	n	n	n	n	x
SMILES	ATXN viability	D3 antag	DRD3 agonist	TGFb inhibitor	HepG2 viability	ATXN2 expr inh
CCN(CC)S(=O)(=O)c1ccc2c(c1)N(CC(=O)Nc1cccc(C)c1C)C(=O)C1CCCN21 (configuration not stated)	x	x	n	u	n	x
O=[N+]([O-])c1ccc(OCC(O)CNCCNc2nccc(C(F)(F)F)n2)cc1 (configuration not stated)	u	-84	n	u	n	x
Nc1ccc(Cc2ccc(C=O)cc2)cc1	x	x	x	n	n	x
CCOc1ccccc1N(CC)C(=O)c1cc2c(=O)n(CC)c3ccccc3c2s1	u	x	n	18µM	n	u
C[C@@H]1CN([C@H](C)CO)C(=O)c2c(c3ccccc3n2C)-c2ccccc2CO[C@H]1CN(C)C(=O)c1cc(Cl)cc(Cl)c1	n	n	n	n	n	n
COc1cc2c(cc1OC)C(C(C(=O)N(CCc1ccc(OC)c(OC)c1OC)CCc1ccc(OC)c(OC)c1OC)c1ccccc1)=NCC2 (configuration not stated)	n	x	n	n	n	n
O=S(=O)(c1ccccc1Cl)N1CCN(c2nc(-c3ccccc3)nc3ccccc23)CC1	x	x	x	n	n	x
CN1CCC(OC2c3ccccc3CCc3ccccc32)CC1	u	-99	n	n	n	x
CCc1ccc2c(c1)/C(=C/C(=O)c1cccs1)C(=O)N2	x	n	n	u	11.2µM	u
Cn1nnnc1SCCCNCc1ccccc1OCc1ccc(F)cc1	n	x	n	n	n	n
COc1ccccc1Oc1ccc(S(=O)(=O)NCc2ccccn2)cc1	n	-79	n	n	n	n
Cc1ccc(Nc2cc(-c3cccc(N4C(=O)c5ccccc5C4=O)c3)ncn2)cc1NS(C)(=O)=O	x	x	x	x	x	n
CCC(Sc1nc(C)cc(C)n1)C(=O)NC1=NN=C(c2ccc(C)cc2)CS1 (configuration not stated)	u	n	n	u	n	n
O=C(O)c1cccc(NC(=O)C2CC(=O)N(Cc3ccccc3)C2)c1 (configuration not stated)	n	-50.6	n	n	n	n
COc1ccc(C2C(=O)N(C3CCCCCC3)CC(=O)N2Cc2ccc(C)cc2)cc1 (configuration not stated)	x	x	n	n	n	x
O=[N+]([O-])c1ccc(NC(=S)NCCc2ccccc2)cc1	n	n	n	u	n	n[11.3 µM]
CCN(CC)C(=O)Oc1ccc(Cl)c2cccnc12	n	n	n	n	n	n
Oc1cc(-c2ccncc2)cc2cccnc12	n	x	x	u	11.2µM	3.55µM
COc1ccc(C(C(=O)NC2CCCC2)n2c(C3CCN(C(C)=O)CC3)nc3ccccc32)cc1 (configuration not stated)	x	-50.2	n	x	x	x
NNC(=O)C1C(O)CCC2CN3CCc4c([nH]c5ccccc45)C3CC21 (configuration not stated)	n	u	n	n	n	n
CN1CCN(CCCC(=O)c2ccc(C3CCCC3)cc2)CC1	n	-55	n	u	n	n
O=Nc1ccc(NO)c2ccccc12	n	n	n	12.6µM	n	x

Screening results deposited in PubChem BioAssay by National Center for Advancing Translational Sciences (NCATS).
